{
  "source": "PubChem BioAssay (NCI)",
  "note": "The panel holds about 83,000 compounds, 20% with a hit somewhere; the sample as a whole holds those more often.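 Interpretation: 100, growth as untreated; towards 0, rising growth inhibition; 0, no net growth; 0 to -100, cell death. Compounds scoring below 10 were considered active.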 A number with no mark means an inactive call. Activity calls are given as the source filed them.",
  "data": [
    {"system": "HT29 colon", "test": "NCI-60 one-dose screen, 48 h (100 = growth as untreated, 0 = no growth, -100 = all killed)", "conditions": "10 µM", "description": "Growth inhibition of the HT29 human tumor cell line is measured as a screen for anti-cancer activity. Cells are grown in 96 well plates and exposed to the test compound for 48 hours. Compounds are tested at a single concentration, which is 10^-5 M for most compounds. The reported endpoint is percent growth (GI% or GIPRCNT), where numbers from 0 - 100% represent growth inhibition, and numbers from -100% - 0 represent cell death. For example, a value of 40 represents 60% growth inhibition. A value of 0 means no net growth occurred over the course of the experiment. A value of -40 indicates 40% of cells at the beginning of the experiment died by the end of the experiment. A value of -100 means all cells are dead at the end of the experiment.\nNCI-60 Human Tumor Cell Lines Screen was performed using the standard one-dose NCI protocol, which is described in more detail at https://dtp.cancer.gov/discovery_development/nci-60/default.htm.\nCompounds with GIPRCNT values below 10 were considered active. Activity score was based on GIPRCNT using the following formula: […]\nScore is 0 for GIPRCNT values of 100 or above, 50 for GIPRCNT values of 0, and 100 for GIPRCNT values of -100.", "values": [
      {"smiles": "CC(C(=O)O)(C1CCCCC1)C1(O)CCCCC1", "note": "(stereo not given)", "growth": "101%"},
      {"smiles": "COc1cc(/C=C/C(=O)c2ccccc2)cc(OC)c1OC", "growth": "19.1%"},
      {"smiles": "O=C(O)[C@@H]1[C@H]2C[C@H]3c4[nH]c5ccccc5c4CCN3C[C@@H]2CC[C@@H]1O", "growth": "103%"},
      {"smiles": "CSC[C@H](NC(=O)COc1cccc2cnccc12)C(=O)NC(Cc1ccccc1)C(O)C(=O)N1CSC[C@H]1C(=O)NC(C)(C)C", "note": "(stereo not given in full)", "growth": "108%"},
      {"smiles": "O=[N+]([O-])c1ccc(-c2noc(-c3cccs3)n2)cc1", "growth": "92.5%"},
      {"smiles": "O=C1c2ccccc2C(=O)c2c1ccc(C(=O)O)c2[N+](=O)[O-]", "growth": "93.8%"},
      {"smiles": "Nc1ccccc1C(=O)Nc1ccc(Cl)cc1Cl", "growth": "93.2%"},
      {"smiles": "O=C1c2ccccc2C(=O)N1OCc1ccccc1", "growth": "103%"},
      {"smiles": "CC(=O)CC(=O)N(C)C", "growth": "97.8%"},
      {"smiles": "COc1ccc(-c2cc3c(nn2)-c2ccccc2C3=O)cc1", "growth": "-24.8% (active)"},
      {"smiles": "NNc1ccccc1C(=O)O", "growth": "105%"},
      {"smiles": "CCCCC(O)c1ccccc1", "note": "(stereo not given)", "growth": "-11.4% (active)"},
      {"smiles": "Nc1nc(OCc2ccccc2)c2[nH]cnc2n1", "growth": "105%"},
      {"smiles": "Cc1cc2nc(CC(=O)c3cccc([N+](=O)[O-])c3)c(=O)[nH]c2cc1C", "growth": "68.2%"},
      {"smiles": "Cc1ccc(Cl)cc1N1C(=O)CC(Sc2ccccc2N)C1=O", "note": "(stereo not given)", "growth": "109%"},
      {"smiles": "COC(=O)c1[nH]c(=O)c(C#N)c(C(=O)OC)c1C(=O)c1ccccc1", "growth": "113%"},
      {"smiles": "[O-][N+](=Nc1cccc(Cl)c1)c1cccc(Cl)c1", "growth": "106%"},
      {"smiles": "CCCC[P+](c1ccccc1)(c1ccccc1)c1ccccc1", "growth": "40.9%"},
      {"smiles": "CN(C)c1ccc(C(c2ccc(O)cc2)c2ccc(N(C)C)cc2)cc1", "growth": "86.2%"},
      {"smiles": "COC(=O)c1ccc(C(C)C)cc1", "growth": "107%"},
      {"smiles": "CN(C)C(C)(C)CC(C)(C)C", "growth": "119%"},
      {"smiles": "CC1(c2ccccc2)NC(=O)NC1=O", "note": "(stereo not given)", "growth": "110%"},
      {"smiles": "COc1cc(C2c3cc4c(cc3C3OC(=O)C2C3CO)OCO4)cc(OC)c1OC", "note": "(stereo not given)", "growth": "-9.63% (active)"},
      {"smiles": "CCCNC(=O)c1ccc(S(N)(=O)=O)cc1", "growth": "93.1%"},
      {"smiles": "CC(C)=C(NC(=O)c1ccccc1)C(=O)O", "growth": "99.6%"},
      {"smiles": "N#Cc1ccc(NC(=O)Nc2cccc(C#N)c2)cc1", "growth": "97.3%"},
      {"smiles": "Cc1cc(NC(=O)CSCC(=O)O)no1", "growth": "98.5%"},
      {"smiles": "CC(C)COC(=O)COC(=O)OCCOCCOC(=O)OCC(=O)OCC(C)C", "growth": "101%"},
      {"smiles": "O=C(NCCNC(=O)c1ccc(Cl)cc1Cl)c1ccc(Cl)cc1Cl", "growth": "118%"},
      {"smiles": "COc1ccc(C)cc1OC", "growth": "108%"},
      {"smiles": "O=C(O)c1ccccc1NCc1ccco1", "growth": "98.7%"},
      {"smiles": "O=C1Cc2cc(O)ccc2O1", "growth": "104%"},
      {"smiles": "CCC(=O)Oc1ccc(OC)cc1", "growth": "105%"},
      {"smiles": "CC(C)=NNc1ccc([N+](=O)[O-])cc1[N+](=O)[O-]", "growth": "91.8%"},
      {"smiles": "Cc1cc(Cc2cc(C)c(N)cc2N)c(N)cc1N", "growth": "95.9%"},
      {"smiles": "COc1cccc(Sc2ccc([N+](=O)[O-])c3no[n+]([O-])c23)c1", "growth": "30.2%"},
      {"smiles": "CC1(O)OC(COc2ccc(Cl)cc2)COC1O", "note": "(stereo not given)", "growth": "116%"},
      {"smiles": "Cc1ccc(/C=C2\\SC(=S)N(c3ccc(F)cc3)C2=O)o1", "growth": "70.6%"},
      {"smiles": "O=S(=O)(O)C(Nc1ccccc1)c1ccccc1", "note": "(stereo not given)", "growth": "105%"},
      {"smiles": "NC(=S)N/N=C/c1ccc(N)cc1", "growth": "107%"}
    ]}
  ]
}
